Results on eleven compounds are retold here after PubChem BioAssay.

Activity calls are given as the source filed them. Unless noted, no rule for the calls is given here.

A short description of test [1]: resazurin metabolic signal in HepG2 cells – cell-based, resazurin fluorescence, 24 h, PK04 Diversity Set, profiling panel (AID 1172). Also: test concentration not given here. As to conditions: HepG2 viability, higher = more signal.
Test [2] can be described thus: budding yeast growth changes without added modifier – OD600, strain BY4716, 24 h, basal condition, primary screen (AID 1173). The settings on record: S. cerevisiae BY4716 growth, OD600, 24 h; higher = more signal, called active from +8 up or from −8 down.
The nature of test [3]: viability profiling in MM1S myeloma cells – cell-based, resazurin fluorescence, basal, 24 h, PK04 Diversity Set, profiling panel (AID 1174).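 Also: MM1S multiple myeloma cell line; test concentration not given here.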 As to conditions: higher = more signal, called active from +8 up or from −8 down.
Test [4] addresses Dihydroorotate dehydrogenase (quinone), mitochondrial (Plasmodium falciparum (isolate 3D7)) (UniProt Q08210). In words: inhibition of P. falciparum DHODH – biochemical, C-terminal His tag, absorbance 600 nm, primary screen (AID 1175).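 Also: recombinant parasite enzyme with a five histidine tag at its C terminus; test concentration not given here.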 As to conditions: PfDHODH enzyme, DCIP absorbance 600 nm; higher = more signal, called active from +8 up or from −8 down.
The nature of test [5]: inhibition of PAO1 biofilm formation – strain PAO1, LB-PBS medium, absorbance 600 nm, primary screen (AID 1176). Also: test concentration not given here. The settings on record: P. aeruginosa PAO1 growth/biofilm, A600, 12 h; higher = more signal.
Test [6] in a line: growth modulation of vineyard yeast isolate – strain RM11-1a, OD600, basal, 24 h, primary screen (AID 1177).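 Also: cultures grown under basal conditions with no added stressor; test concentration not given here.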 As to conditions: S. cerevisiae RM11-1a growth, OD600, 24 h; higher = more signal, called active from +8 up or from −8 down.
Test [7] in a line: growth of efflux-deficient E. coli DRC39 – strain DRC39, OD650, 24 h, E. coli filamentation inducers, primary screen (AID 1178).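 Also: growth measured as culture turbidity by optical density at 650 nm; test concentration not given here.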 The settings on record: E. coli DRC39 acrAB, higher = more signal, called active from +8 up or from −8 down.
The nature of test [8]: growth of efflux-deficient E. coli DRC39 – strain DRC39, OD650, 48 h, E. coli filamentation inducers, primary screen (AID 1179).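 Also: screen aims at cell division blockers that make cells filament.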 The settings on record: E. coli DRC39 delta-acrAB growth, higher = more signal, called active from +8 up or from −8 down.
The nature of test [9]: viability profiling in RPMI8226 myeloma cells – cell-based, resazurin fluorescence, basal, 24 h, PK04 Diversity Set, profiling panel (AID 1180).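 Also: RPMI8826 multiple myeloma cell line at 5000 cells per well; test concentration not given here.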 As to conditions: higher = more signal.
The target in test [10] is E3 ubiquitin-protein ligase XIAP (Homo sapiens) (UniProt P98170). In words: small molecules binding XIAP protein – biophysical, small-molecule microarray, fluorescence 635 nm, primary screen (AID 1181).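 Also: score merges 667 nm emission and signal to noise over triplicate slides.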 The settings on record: higher = more signal.
Chain of E3 ubiquitin-protein ligase XIAP (Homo sapiens) (P98170 whole entry, looked up): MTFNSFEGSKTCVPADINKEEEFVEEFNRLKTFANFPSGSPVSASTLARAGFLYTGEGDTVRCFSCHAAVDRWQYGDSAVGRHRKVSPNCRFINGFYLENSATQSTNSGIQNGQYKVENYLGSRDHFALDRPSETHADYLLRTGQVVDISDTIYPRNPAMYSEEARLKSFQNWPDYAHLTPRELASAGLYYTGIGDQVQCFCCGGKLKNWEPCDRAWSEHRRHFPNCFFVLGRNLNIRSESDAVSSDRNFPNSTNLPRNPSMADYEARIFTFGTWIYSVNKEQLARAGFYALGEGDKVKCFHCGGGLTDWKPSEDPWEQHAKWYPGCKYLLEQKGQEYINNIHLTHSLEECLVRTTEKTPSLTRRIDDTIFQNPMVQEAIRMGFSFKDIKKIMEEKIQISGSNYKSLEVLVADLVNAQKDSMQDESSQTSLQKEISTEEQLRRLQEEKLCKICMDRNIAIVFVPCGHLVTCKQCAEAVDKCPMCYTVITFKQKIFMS

Chain of Dihydroorotate dehydrogenase (quinone), mitochondrial (Plasmodium falciparum (isolate 3D7)) (Q08210 whole entry, looked up): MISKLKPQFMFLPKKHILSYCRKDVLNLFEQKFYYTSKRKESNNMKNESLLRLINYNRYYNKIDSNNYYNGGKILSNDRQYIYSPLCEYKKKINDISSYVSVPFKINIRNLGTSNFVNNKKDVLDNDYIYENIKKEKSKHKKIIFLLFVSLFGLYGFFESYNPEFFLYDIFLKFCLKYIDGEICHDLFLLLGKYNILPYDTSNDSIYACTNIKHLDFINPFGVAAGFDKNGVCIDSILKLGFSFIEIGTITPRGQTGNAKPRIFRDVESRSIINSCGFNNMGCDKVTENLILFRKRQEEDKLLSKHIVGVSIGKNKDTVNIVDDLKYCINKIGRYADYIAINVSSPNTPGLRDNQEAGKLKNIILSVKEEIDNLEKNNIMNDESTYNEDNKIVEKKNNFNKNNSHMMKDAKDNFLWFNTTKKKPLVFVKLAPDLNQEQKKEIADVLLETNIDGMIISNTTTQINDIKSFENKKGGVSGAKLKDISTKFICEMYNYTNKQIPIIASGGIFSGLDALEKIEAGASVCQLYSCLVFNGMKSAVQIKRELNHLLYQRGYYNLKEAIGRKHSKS

Turning to `COc1ccc(CCNC(=O)[C@@]2(Sc3ccc(C)cc3)CC(=O)N(C3Cc4ccccc4C3)[C@@H]2c2ccc(CO)cc2I)cc1`, the z-score in [1] is 0.0641; in [2], -3.1 (inactive); in [3], -2.13 (inactive); in [5], -0.171 (inactive); in test [6] it was 1 (inactive); in test [7], 0.0559 (inactive). Further, the z-score in [8] is -0.325 (inactive); in test [9] it was -1.43. The composite z-score in [4] is 0.371 (inactive); in test [10], 0.148.
In the case of `CO[C@H]1O[C@H](CO)[C@@H](OC(=O)Nc2cccc(F)c2)[C@H](OC(=O)Nc2ccccc2)[C@@H]1OC(=O)Nc1ccccc1`, the z-score in [1] is -1.62; in test [2] it was 0.706 (inactive); in test [3], -2.56 (inactive); in [5], 0.758 (inactive); in test [6] it was 0.666 (inactive); in test [7], -0.002 (inactive). Further, the z-score in [8] was -0.0057 (inactive); in test [9], -2.4. Further, the composite z-score in test [4] was 0.127 (inactive); in test [10], 0.0623.
As for `CC1CC/C=C\[C@H]2OC34C=CCN(C(C)(C)C)C(=O)[C@H]3N(CCO)C(=O)[C@@H]4C2C(=O)O1` (stereo not given in full), the z-score in test [1] was 0.488; in test [2], -0.68 (inactive); in test [3], -0.0542 (inactive); in [5], 0.22 (inactive); in test [6], -0.546 (inactive); in test [7] it was -0.344 (inactive). The z-score in test [8] is -0.519 (inactive); in [9], -0.138. The composite z-score in test [4] is -0.0848 (inactive); in test [10], -0.309.
For the compound `COCCOC(=O)N1C(=O)[C@@]2(c3cc(C#CCC(C(=O)OC)C(=O)OC)ccc31)[C@H](c1ccccc1OCCO)N1[C@H](c3ccccc3)[C@H](c3ccccc3)OC(=O)[C@H]1[C@@H]2C(=O)N1CCN(c2ncccn2)CC1`, the z-score was 0.326 in test [1]; 2.4 (inactive) in [2]; 1.04 (inactive) in test [3]; 3.18 (inactive) in test [5]; 3.19 (inactive) in test [6]; 0.862 (inactive) in test [7]. Moreover, the values for the z-score in test [8] and in test [9] were 0.519 (inactive) and -0.83, respectively. For the same compound, the composite z-score in test [4] was -0.388 (inactive); in [10] it was -0.0095.
For `C=CC1(C(=O)OC)CC=C(C(=O)OC)CC1` (stereo not given), the z-score in test [1] is 0.249; in test [2], 0.489 (inactive); in [3], 0.501 (inactive); in [5], 0.201 (inactive); in test [6] it was -0.834 (inactive); in [7], -0.233 (inactive). Further, the z-score is 1.19 (inactive) in [8] and 1.08 in test [9]. Besides, the composite z-score in test [4] was -2.11 (inactive); in [10], -0.248.
Consider `COc1cccc(-c2cccc(=O)o2)c1`, for which the z-score in test [1] is -0.314; in test [2], -7.29 (inactive); in test [3] it was -0.28 (inactive); in test [5], 0.381 (inactive); in test [6] it was 0.346 (inactive); in [7], -0.0605 (inactive). In addition, the values for the z-score in test [8] and in test [9] were -0.17 (inactive) and -0.0335, respectively. For the same compound, the composite z-score in test [4] is -1.02 (inactive); in [10] it was 0.488.
Consider `COc1ccc([Si](C)(C)[C@H]2[C@H](CC(=O)N3Cc4ccccc4C[C@H]3CO)O[C@@]3(C(=O)N(Cc4cccc(N5CCC5=O)c4)c4ccccc43)[C@@H]2C)cc1`, for which the z-score in test [1] is -0.774; in [2], 0.472 (inactive); in test [3], -2.31 (inactive); in test [5] it was 0.389 (inactive); in [6], 2.58 (inactive); in test [7], 0.675 (inactive). Moreover, the figures for the z-score in test [8] and in test [9] were 0.398 (inactive) and -2.01, respectively. The composite z-score in test [4] is -2.72 (inactive); in test [10], -0.0393.
For `C=CCNC(=O)[C@H]1[C@@H]2C(=O)O[C@@H](c3ccccc3)[C@@H](c3ccccc3)N2[C@@H](c2ccccc2OCCO)[C@]12C(=O)Nc1ccc(C#CCC(C(=O)OC)C(=O)OC)cc12`, the z-score in [1] is 0.57; in test [2], 2.25 (inactive); in [3], -7.81 (inactive); in test [5], 2.07 (inactive); in test [6], 3.57 (inactive); in test [7] it was 0.284 (inactive). Also, the results for the z-score in test [8] and in [9] were -0.303 (inactive) and -7.24, respectively. Further, the composite z-score in test [4] was -0.95 (inactive); in test [10], -0.159.
For the compound `COC(=O)[C@@]1(CCC(=O)OC(C)(C)C)N=C(c2ccc(OCCCO)cc2)O[C@H]1c1ccccc1N=[N+]=[N-]`, the z-score in test [1] is -1.15; in test [2], 0.381 (inactive); in test [3], -6.96 (inactive); in [5] it was 2.78 (inactive); in [6], 1 (inactive); in [7], 0.276 (inactive). The results for the z-score in test [8] and in test [9] were -0.903 (inactive) and -5.04, respectively. In addition, the composite z-score in [4] was 0.414 (inactive); in test [10], 0.168.
In the case of `COC(=O)[C@@]1(Cc2ccc(OC)cc2)[C@H]2c3cc(C(=O)N4CCCC4)n(Cc4ccc(O)c(OC)c4)c3C[C@H]2CN1C(=O)c1ccccc1`, the z-score in [1] is -1.76; in test [2] it was 1.19 (inactive); in test [3], -0.431 (inactive); in test [5], 0.591 (inactive); in [6], 0.609 (inactive); in [7], -0.446 (inactive). Further, the z-score in test [8] is -0.0429 (inactive); in test [9], -2.77. The composite z-score is 0.191 (inactive) in test [4] and 0.227 in test [10].
For the compound `CCc1cccc(NC(=O)O[C@H]2[C@H](OC(=O)Nc3ccccc3-c3ccccc3)[C@@H](OC(=O)Nc3ccccc3-c3ccccc3)[C@@H](OC)O[C@@H]2CO)c1`, the z-score in test [1] is -4.43; in [2] it was 0.972 (inactive); in test [3], -4.83 (inactive); in test [5], 0.0279 (inactive); in [6] it was 0.924 (inactive); in test [7], -1.04 (inactive). For the same compound, the z-score in test [8] was -0.361 (inactive); in test [9], -5.09. For the same compound, the composite z-score in test [4] was 0.153 (inactive); in test [10], 0.19.
